# Measurements taken from paper PMC12864922, “TDP-43 directly inhibits mRNA accumulation in neurites through modulation of mRNA stability”.
# Over roughly 9,900 sequences, “r (bound/input frequency ratio)” has its median near 0.7; the highest 2% begin near 6.5. The full list was thinned out, with the highest values kept by preference.
# B1: ENSMUSG00000042529.290|Kcnj12 (ssRNA)
# RNA: GGGAGUUCUACAGUCCGACGAUCGCUUCGAUAUCCGCAUGCUAGGCACCUGUCAUUCUUUCUGAGUAGGUGGGCCUGUAUCCAGAGCAGGGUCUAGGGGCUCCUGCUCCCGGCUCAUCUCAGUGGCCUGAAGCAUUCAAAACUCUAGCCAGCCCCAUCCUCCUCCCUGCCAGAAUGGUCCAGUCCCUGGGCCCUGCUGGAGAGCAGCUCAAACUGCCUUUCAUCUCUGCCAAAGGCAGGCAGAUGCUGUAUUUUCAAAUUCUCCUGCCCUCUUUUCCCCUUUUUCCCUGUAUUUAUUUAUUGCCUCUUGCGGUCGCACUAGUGUGGAAUUCUCGGGUGUCAAGG
# B2: ENSMUSG00000042529.421|Kcnj12 (ssRNA)
# RNA: GGGAGUUCUACAGUCCGACGAUCGCUUCGAUAUCCGCAUGCUAGUGUGAACAUGUGUGAGGGUGUGGAGGUCCCAGGGUGUGUGUAUGUGAAUGUCAGUGGCUUGGGUGCUGUGUGGAGAGAGAGAGAGAGAGAGAGAGAGAGAGAGAGAGAGAGAGAGAGAGAGAGCUGCACAGGAUGAAGCAGCUGCCCUGAGCCCAUCUGGUGCUGUGCACCUGGUCCUUGUCCAGCCGAGGGCCUGGGGGCAGAAGAACACACCAUAGGGAGGCCCUUGUAUGGGUGUCUGCCCUAUGUGAGGUCAUAGCUCUUGCGGUCGCACUAGUGUGGAAUUCUCGGGUGUCAAGG
# B3: ENSMUSG00000042529.422|Kcnj12 (ssRNA)
# RNA: GGGAGUUCUACAGUCCGACGAUCGCUUCGAUAUCCGCAUGCUAACAUGUGUGAGGGUGUGGAGGUCCCAGGGUGUGUGUAUGUGAAUGUCAGUGGCUUGGGUGCUGUGUGGAGAGAGAGAGAGAGAGAGAGAGAGAGAGAGAGAGAGAGAGAGAGAGAGAGCUGCACAGGAUGAAGCAGCUGCCCUGAGCCCAUCUGGUGCUGUGCACCUGGUCCUUGUCCAGCCGAGGGCCUGGGGGCAGAAGAACACACCAUAGGGAGGCCCUUGUAUGGGUGUCUGCCCUAUGUGAGGUCAUAGAAUGUUCUCUUGCGGUCGCACUAGUGUGGAAUUCUCGGGUGUCAAGG
# B4: ENSMUSG00000042529.424|Kcnj12 (ssRNA)
# RNA: GGGAGUUCUACAGUCCGACGAUCGCUUCGAUAUCCGCAUGCUAGUGUGGAGGUCCCAGGGUGUGUGUAUGUGAAUGUCAGUGGCUUGGGUGCUGUGUGGAGAGAGAGAGAGAGAGAGAGAGAGAGAGAGAGAGAGAGAGAGAGAGAGAGCUGCACAGGAUGAAGCAGCUGCCCUGAGCCCAUCUGGUGCUGUGCACCUGGUCCUUGUCCAGCCGAGGGCCUGGGGGCAGAAGAACACACCAUAGGGAGGCCCUUGUAUGGGUGUCUGCCCUAUGUGAGGUCAUAGAAUGUUAAAUCUAUUUUACUCUUGCGGUCGCACUAGUGUGGAAUUCUCGGGUGUCAAGG
# B5: ENSMUSG00000042529.423|Kcnj12 (ssRNA)
# RNA: GGGAGUUCUACAGUCCGACGAUCGCUUCGAUAUCCGCAUGCUAGUGAGGGUGUGGAGGUCCCAGGGUGUGUGUAUGUGAAUGUCAGUGGCUUGGGUGCUGUGUGGAGAGAGAGAGAGAGAGAGAGAGAGAGAGAGAGAGAGAGAGAGAGAGAGAGCUGCACAGGAUGAAGCAGCUGCCCUGAGCCCAUCUGGUGCUGUGCACCUGGUCCUUGUCCAGCCGAGGGCCUGGGGGCAGAAGAACACACCAUAGGGAGGCCCUUGUAUGGGUGUCUGCCCUAUGUGAGGUCAUAGAAUGUUAAAUCUCUCUUGCGGUCGCACUAGUGUGGAAUUCUCGGGUGUCAAGG
# B6: ENSMUSG00000042529.416|Kcnj12 (ssRNA)
# RNA: GGGAGUUCUACAGUCCGACGAUCGCUUCGAUAUCCGCAUGCUAGUGUGUGUGUGUGUGUGUGUGUGUGUGUGUGUGUGAACAUGUGUGAGGGUGUGGAGGUCCCAGGGUGUGUGUAUGUGAAUGUCAGUGGCUUGGGUGCUGUGUGGAGAGAGAGAGAGAGAGAGAGAGAGAGAGAGAGAGAGAGAGAGAGAGAGAGCUGCACAGGAUGAAGCAGCUGCCCUGAGCCCAUCUGGUGCUGUGCACCUGGUCCUUGUCCAGCCGAGGGCCUGGGGGCAGAAGAACACACCAUAGGGAGGCCCUUGCUCUUGCGGUCGCACUAGUGUGGAAUUCUCGGGUGUCAAGG
# B7: ENSMUSG00000042529.419|Kcnj12 (ssRNA)
# RNA: GGGAGUUCUACAGUCCGACGAUCGCUUCGAUAUCCGCAUGCUAGUGUGUGUGUGUGUGUGAACAUGUGUGAGGGUGUGGAGGUCCCAGGGUGUGUGUAUGUGAAUGUCAGUGGCUUGGGUGCUGUGUGGAGAGAGAGAGAGAGAGAGAGAGAGAGAGAGAGAGAGAGAGAGAGAGAGAGCUGCACAGGAUGAAGCAGCUGCCCUGAGCCCAUCUGGUGCUGUGCACCUGGUCCUUGUCCAGCCGAGGGCCUGGGGGCAGAAGAACACACCAUAGGGAGGCCCUUGUAUGGGUGUCUGCCCUAUCUCUUGCGGUCGCACUAGUGUGGAAUUCUCGGGUGUCAAGG
# B8: ENSMUSG00000042529.420|Kcnj12 (ssRNA)
# RNA: GGGAGUUCUACAGUCCGACGAUCGCUUCGAUAUCCGCAUGCUAGUGUGUGUGUGAACAUGUGUGAGGGUGUGGAGGUCCCAGGGUGUGUGUAUGUGAAUGUCAGUGGCUUGGGUGCUGUGUGGAGAGAGAGAGAGAGAGAGAGAGAGAGAGAGAGAGAGAGAGAGAGAGAGAGCUGCACAGGAUGAAGCAGCUGCCCUGAGCCCAUCUGGUGCUGUGCACCUGGUCCUUGUCCAGCCGAGGGCCUGGGGGCAGAAGAACACACCAUAGGGAGGCCCUUGUAUGGGUGUCUGCCCUAUGUGAGGCUCUUGCGGUCGCACUAGUGUGGAAUUCUCGGGUGUCAAGG
# B9: ENSMUSG00000042529.417|Kcnj12 (ssRNA)
# RNA: GGGAGUUCUACAGUCCGACGAUCGCUUCGAUAUCCGCAUGCUAGUGUGUGUGUGUGUGUGUGUGUGUGUGUGAACAUGUGUGAGGGUGUGGAGGUCCCAGGGUGUGUGUAUGUGAAUGUCAGUGGCUUGGGUGCUGUGUGGAGAGAGAGAGAGAGAGAGAGAGAGAGAGAGAGAGAGAGAGAGAGAGAGAGCUGCACAGGAUGAAGCAGCUGCCCUGAGCCCAUCUGGUGCUGUGCACCUGGUCCUUGUCCAGCCGAGGGCCUGGGGGCAGAAGAACACACCAUAGGGAGGCCCUUGUAUGGGCUCUUGCGGUCGCACUAGUGUGGAAUUCUCGGGUGUCAAGG
# B10: ENSMUSG00000042529.418|Kcnj12 (ssRNA)
# RNA: GGGAGUUCUACAGUCCGACGAUCGCUUCGAUAUCCGCAUGCUAGUGUGUGUGUGUGUGUGUGUGUGAACAUGUGUGAGGGUGUGGAGGUCCCAGGGUGUGUGUAUGUGAAUGUCAGUGGCUUGGGUGCUGUGUGGAGAGAGAGAGAGAGAGAGAGAGAGAGAGAGAGAGAGAGAGAGAGAGAGAGCUGCACAGGAUGAAGCAGCUGCCCUGAGCCCAUCUGGUGCUGUGCACCUGGUCCUUGUCCAGCCGAGGGCCUGGGGGCAGAAGAACACACCAUAGGGAGGCCCUUGUAUGGGUGUCUGCUCUUGCGGUCGCACUAGUGUGGAAUUCUCGGGUGUCAAGG
# Target: TDP-43 (Homo sapiens, UniProt Q13148 1-414)
# Experiment: RNA Bind-n-Seq with designed 260-mer pool; 25 mM Tris-HCl, 150 mM KCl, 3 mM MgCl2, BSA (printed 500 mg/mL), 20 units/mL SUPERase IN; pH not stated; 500 nM RNA pool, 1 h, 4 C; TDP-43 5, 50, 500 nM; high values mean tight binding
# Conditions: protein: recombinant; tags: SBP (GST cleaved off with PreScission; pGEX-GST-SBP)
# Outline: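 Streptavidin beads captured recombinant SBP-tagged TDP-43 at 5, 50 or 500 nM, and the beads were incubated for 1 h at 4 °C with 500 nM of an in vitro-transcribed pool of 260-nt 3′ UTR oligos in 25 mM Tris-HCl, 150 mM KCl, 3 mM MgCl2, BSA and SUPERase IN. After washing, bound RNA was eluted with biotin, reverse transcribed, PCR-amplified and sequenced. Binding is reported as R, the mapped-read-normalized abundance of each oligo in the bound sample divided by its abundance in the input. Two independent protein batches served as duplicates.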
# TDP-43, sequence (Q13148 whole entry): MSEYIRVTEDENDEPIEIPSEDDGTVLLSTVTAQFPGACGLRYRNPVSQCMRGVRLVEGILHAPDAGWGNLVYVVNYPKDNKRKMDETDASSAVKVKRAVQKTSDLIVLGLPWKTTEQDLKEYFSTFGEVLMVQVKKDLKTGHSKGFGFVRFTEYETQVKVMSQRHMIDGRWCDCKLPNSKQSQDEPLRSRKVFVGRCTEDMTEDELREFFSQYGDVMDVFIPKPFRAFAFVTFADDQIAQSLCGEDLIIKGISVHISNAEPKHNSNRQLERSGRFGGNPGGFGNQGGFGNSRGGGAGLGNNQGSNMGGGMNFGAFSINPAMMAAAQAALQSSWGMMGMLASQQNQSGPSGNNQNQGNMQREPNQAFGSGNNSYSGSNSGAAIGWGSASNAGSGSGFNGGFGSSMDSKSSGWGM
row,Binder,binding signal
1,B1,1.04 R (bound/input frequency ratio)
2,B2,6.04 R (bound/input frequency ratio)
3,B3,6.32 R (bound/input frequency ratio)
4,B4,5.67 R (bound/input frequency ratio)
5,B5,7.6 R (bound/input frequency ratio)
6,B6,6.11 R (bound/input frequency ratio)
7,B7,6.65 R (bound/input frequency ratio)
8,B8,6.59 R (bound/input frequency ratio)
9,B9,5.22 R (bound/input frequency ratio)
10,B10,6.38 R (bound/input frequency ratio)
